The target in test [1] is Insulin receptor (Homo sapiens) (UniProt P06213). The settings on record: at 10 µM.
Test [2] shares this target. The settings on record: at 1 µM.
The target of test [3] is T1, Interleukin-1 receptor-associated kinase 4 (Homo sapiens) (UniProt Q9NWZ3).
T1 sequence (whole entry): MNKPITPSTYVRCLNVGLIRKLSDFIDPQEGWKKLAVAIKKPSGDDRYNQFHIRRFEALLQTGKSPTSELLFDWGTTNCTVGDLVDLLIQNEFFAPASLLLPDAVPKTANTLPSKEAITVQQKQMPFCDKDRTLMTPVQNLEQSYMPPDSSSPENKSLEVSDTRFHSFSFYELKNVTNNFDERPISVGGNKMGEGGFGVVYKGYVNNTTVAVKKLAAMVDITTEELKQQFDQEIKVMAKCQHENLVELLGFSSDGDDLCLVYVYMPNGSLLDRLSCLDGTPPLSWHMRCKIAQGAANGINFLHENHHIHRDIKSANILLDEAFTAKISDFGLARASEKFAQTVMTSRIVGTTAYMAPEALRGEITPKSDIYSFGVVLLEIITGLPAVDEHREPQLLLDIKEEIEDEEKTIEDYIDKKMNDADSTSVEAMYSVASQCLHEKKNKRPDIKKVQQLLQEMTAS
The settings on record: at 1 µM.

Test [4] has as its target T1, Interleukin-1 receptor-associated kinase 4 (Homo sapiens). The settings on record: at 10 µM.
The target in test [5] is Insulin receptor-related protein (Homo sapiens) (UniProt P14616). The settings on record: at 1 µM.
Test [6] has the same target. The conditions noted are these: at 10 µM.
The target in test [7] is T2, Tyrosine-protein kinase ITK/TSK (Homo sapiens) (UniProt Q08881).
T2 sequence (whole entry): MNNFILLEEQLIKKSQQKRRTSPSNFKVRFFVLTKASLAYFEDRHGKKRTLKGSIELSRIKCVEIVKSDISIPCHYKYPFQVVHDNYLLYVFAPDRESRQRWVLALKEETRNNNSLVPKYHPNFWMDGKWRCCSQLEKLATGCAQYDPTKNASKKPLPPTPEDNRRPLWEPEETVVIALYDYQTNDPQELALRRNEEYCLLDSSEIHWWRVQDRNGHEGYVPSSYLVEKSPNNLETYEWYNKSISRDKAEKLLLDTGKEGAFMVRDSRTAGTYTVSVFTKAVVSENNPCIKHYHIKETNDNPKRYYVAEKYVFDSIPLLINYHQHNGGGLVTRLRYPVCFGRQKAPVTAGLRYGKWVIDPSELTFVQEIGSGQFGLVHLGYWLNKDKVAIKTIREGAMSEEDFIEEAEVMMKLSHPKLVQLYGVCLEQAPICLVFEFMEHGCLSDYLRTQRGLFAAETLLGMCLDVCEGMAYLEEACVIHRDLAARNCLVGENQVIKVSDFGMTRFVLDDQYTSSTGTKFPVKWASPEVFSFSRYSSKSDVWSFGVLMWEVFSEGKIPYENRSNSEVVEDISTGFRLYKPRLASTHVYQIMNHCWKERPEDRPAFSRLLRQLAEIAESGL
The settings on record: at 1 µM.

The target in test [8] is Tyrosine-protein kinase JAK2 (Homo sapiens) (UniProt O60674). The settings on record: at 10 µM.
Chain of Tyrosine-protein kinase JAK2 (Homo sapiens) (O60674 whole entry): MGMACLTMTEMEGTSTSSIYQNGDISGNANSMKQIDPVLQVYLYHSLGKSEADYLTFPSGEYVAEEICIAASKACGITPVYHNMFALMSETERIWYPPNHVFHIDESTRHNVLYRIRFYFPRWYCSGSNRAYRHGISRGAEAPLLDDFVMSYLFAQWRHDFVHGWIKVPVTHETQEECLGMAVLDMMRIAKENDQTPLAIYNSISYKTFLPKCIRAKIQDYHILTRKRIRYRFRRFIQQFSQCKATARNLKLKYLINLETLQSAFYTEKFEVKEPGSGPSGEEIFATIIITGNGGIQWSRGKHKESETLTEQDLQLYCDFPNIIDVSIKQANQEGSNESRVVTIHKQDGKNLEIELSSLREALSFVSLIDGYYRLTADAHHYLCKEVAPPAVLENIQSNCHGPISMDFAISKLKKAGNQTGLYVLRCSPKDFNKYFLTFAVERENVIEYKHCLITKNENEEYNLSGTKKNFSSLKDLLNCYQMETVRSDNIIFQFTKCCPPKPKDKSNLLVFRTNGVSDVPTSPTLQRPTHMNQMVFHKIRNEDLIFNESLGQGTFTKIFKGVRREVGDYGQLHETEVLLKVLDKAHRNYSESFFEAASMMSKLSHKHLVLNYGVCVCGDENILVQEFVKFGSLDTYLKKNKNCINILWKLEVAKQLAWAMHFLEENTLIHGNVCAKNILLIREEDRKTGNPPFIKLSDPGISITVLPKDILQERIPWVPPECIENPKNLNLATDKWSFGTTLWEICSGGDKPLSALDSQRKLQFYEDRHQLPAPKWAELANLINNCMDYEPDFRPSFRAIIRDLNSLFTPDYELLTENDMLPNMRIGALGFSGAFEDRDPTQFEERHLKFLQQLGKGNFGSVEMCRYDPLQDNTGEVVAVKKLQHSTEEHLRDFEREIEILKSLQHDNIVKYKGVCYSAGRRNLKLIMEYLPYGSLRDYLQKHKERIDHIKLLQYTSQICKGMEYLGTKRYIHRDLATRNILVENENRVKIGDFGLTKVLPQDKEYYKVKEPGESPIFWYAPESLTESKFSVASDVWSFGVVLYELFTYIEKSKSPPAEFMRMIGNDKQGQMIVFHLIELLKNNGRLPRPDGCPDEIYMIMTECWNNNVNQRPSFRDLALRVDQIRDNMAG
Test [9] addresses T3, Tyrosine-protein kinase JAK3 (Homo sapiens) (UniProt P52333).
T3 sequence (whole entry): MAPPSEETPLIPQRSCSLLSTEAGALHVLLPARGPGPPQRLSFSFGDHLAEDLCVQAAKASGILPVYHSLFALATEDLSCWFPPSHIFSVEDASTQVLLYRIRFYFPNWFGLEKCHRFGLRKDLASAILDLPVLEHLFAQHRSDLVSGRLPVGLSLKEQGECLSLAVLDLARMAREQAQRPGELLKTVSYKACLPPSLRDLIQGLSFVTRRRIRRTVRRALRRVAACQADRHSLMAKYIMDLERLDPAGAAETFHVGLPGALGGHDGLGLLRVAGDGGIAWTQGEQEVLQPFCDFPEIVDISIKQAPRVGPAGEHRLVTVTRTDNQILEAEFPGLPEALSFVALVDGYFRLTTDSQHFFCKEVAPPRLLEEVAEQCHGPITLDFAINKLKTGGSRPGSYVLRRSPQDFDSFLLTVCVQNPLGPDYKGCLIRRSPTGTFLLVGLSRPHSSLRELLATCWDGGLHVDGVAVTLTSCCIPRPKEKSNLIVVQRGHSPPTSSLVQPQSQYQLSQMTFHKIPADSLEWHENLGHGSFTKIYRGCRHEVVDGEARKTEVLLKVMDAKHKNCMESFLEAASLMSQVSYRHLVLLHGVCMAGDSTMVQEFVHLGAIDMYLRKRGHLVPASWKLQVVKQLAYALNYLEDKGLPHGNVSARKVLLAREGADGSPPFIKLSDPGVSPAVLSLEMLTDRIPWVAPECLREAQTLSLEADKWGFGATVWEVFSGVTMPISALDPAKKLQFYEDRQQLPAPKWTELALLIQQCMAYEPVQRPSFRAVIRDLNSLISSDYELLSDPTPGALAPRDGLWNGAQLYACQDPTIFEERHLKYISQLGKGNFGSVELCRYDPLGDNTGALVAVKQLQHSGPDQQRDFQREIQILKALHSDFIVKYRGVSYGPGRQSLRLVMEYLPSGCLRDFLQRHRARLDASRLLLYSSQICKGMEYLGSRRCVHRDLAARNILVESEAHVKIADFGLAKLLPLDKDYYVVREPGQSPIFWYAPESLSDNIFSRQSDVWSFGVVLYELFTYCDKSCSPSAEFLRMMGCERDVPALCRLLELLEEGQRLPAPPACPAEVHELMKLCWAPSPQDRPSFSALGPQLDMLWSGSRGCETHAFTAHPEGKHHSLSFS
The settings on record: at 1 µM.

The target of test [10] is T3, Tyrosine-protein kinase JAK3 (Homo sapiens). The conditions noted are these: at 10 µM.
Test [11] has as its target Mitogen-activated protein kinase 8 (Homo sapiens) (UniProt P45983). The conditions noted are these: at 10 µM.
Test [12] addresses Mitogen-activated protein kinase 10 (Homo sapiens) (UniProt P53779). The conditions noted are these: at 1 µM.
In test [13] the target is Insulin receptor (Homo sapiens) (UniProt P06213). The conditions noted are these: at 10 µM. This is another data set of the same source.
For test [14], the target named is Interleukin-1 receptor-associated kinase 1 (Homo sapiens) (UniProt P51617). The settings on record: at 1 µM.
Chain of Interleukin-1 receptor-associated kinase 1 (Homo sapiens) (P51617 whole entry, looked up): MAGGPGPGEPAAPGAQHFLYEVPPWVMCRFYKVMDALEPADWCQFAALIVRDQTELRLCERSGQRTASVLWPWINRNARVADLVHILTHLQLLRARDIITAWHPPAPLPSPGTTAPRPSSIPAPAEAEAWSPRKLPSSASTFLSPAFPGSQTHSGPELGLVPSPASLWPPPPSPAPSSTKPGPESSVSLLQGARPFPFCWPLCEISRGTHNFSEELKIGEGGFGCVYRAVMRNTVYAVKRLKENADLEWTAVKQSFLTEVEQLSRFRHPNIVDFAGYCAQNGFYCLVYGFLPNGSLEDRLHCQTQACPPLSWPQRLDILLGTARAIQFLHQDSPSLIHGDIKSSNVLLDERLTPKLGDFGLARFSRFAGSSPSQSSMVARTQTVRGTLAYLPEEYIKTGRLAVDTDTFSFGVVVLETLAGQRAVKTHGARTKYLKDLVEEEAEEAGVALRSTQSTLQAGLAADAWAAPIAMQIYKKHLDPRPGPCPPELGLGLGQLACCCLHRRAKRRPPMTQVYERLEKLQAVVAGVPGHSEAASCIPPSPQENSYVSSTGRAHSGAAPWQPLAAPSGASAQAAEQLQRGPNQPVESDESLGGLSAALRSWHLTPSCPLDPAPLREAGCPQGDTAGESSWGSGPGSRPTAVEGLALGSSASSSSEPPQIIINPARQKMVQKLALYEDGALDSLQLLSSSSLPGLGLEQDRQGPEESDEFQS
For test [15] the target is unchanged. The settings on record: at 10 µM.
Test [16] concerns the target T2, Tyrosine-protein kinase ITK/TSK (Homo sapiens). The settings on record: at 10 µM.
The target of test [17] is Tyrosine-protein kinase JAK2 (Homo sapiens) (UniProt O60674). The settings on record: at 1 µM.
Test [18] concerns the target Mitogen-activated protein kinase 9 (Homo sapiens) (UniProt P45984). The settings on record: at 1 µM.
Test [19] has the same target. The conditions noted are these: at 10 µM.
In test [20] the target is Mitogen-activated protein kinase 8 (Homo sapiens) (UniProt P45983). The settings on record: at 1 µM.
Chain of Mitogen-activated protein kinase 8 (Homo sapiens) (P45983 whole entry): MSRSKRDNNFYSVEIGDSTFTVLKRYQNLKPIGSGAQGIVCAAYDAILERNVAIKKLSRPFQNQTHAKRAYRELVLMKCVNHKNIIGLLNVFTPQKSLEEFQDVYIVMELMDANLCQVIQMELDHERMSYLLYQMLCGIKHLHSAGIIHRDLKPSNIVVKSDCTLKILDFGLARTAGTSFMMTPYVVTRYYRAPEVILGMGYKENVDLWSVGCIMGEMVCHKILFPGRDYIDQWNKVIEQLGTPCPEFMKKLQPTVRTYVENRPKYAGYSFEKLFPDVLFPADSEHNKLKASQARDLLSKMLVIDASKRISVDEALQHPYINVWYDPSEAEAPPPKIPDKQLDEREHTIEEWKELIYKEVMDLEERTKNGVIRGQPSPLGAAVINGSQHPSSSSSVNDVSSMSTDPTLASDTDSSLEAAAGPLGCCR

Chain of Mitogen-activated protein kinase 10 (Homo sapiens) (P53779 whole entry): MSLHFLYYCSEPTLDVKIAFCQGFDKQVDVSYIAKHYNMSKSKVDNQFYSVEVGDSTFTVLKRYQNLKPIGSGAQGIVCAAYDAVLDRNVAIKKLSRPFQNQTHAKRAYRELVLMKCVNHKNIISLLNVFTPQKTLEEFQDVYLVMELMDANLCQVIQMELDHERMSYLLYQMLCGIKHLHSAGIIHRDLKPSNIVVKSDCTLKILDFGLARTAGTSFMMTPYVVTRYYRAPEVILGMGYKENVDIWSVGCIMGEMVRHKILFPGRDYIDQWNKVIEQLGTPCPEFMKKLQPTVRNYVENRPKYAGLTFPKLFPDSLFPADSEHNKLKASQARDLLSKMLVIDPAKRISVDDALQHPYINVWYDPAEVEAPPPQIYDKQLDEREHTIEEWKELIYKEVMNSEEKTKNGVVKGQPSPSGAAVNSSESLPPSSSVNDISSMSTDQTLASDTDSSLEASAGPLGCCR
Chain of Insulin receptor (Homo sapiens) (P06213 28-758 limits assumed): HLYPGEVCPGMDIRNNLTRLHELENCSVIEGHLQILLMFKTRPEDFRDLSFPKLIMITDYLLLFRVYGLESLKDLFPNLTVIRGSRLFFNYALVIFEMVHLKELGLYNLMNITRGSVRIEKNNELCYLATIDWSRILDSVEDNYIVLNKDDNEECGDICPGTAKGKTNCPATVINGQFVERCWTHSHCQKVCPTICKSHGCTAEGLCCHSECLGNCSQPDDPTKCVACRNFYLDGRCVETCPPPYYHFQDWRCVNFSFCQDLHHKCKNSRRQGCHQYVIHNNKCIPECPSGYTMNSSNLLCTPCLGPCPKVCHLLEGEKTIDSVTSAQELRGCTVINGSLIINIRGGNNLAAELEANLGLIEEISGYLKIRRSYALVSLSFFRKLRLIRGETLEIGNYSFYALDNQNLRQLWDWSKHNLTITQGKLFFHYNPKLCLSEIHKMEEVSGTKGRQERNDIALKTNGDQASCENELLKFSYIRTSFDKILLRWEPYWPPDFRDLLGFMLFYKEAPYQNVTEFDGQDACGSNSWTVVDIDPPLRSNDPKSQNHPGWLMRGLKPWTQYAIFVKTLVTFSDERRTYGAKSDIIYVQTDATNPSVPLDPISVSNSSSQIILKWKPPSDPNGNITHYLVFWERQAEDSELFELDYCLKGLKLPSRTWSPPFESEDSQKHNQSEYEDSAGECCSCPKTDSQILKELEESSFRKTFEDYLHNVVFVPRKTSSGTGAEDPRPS
Chain of Insulin receptor (Homo sapiens) (P06213 763-1382 limits assumed): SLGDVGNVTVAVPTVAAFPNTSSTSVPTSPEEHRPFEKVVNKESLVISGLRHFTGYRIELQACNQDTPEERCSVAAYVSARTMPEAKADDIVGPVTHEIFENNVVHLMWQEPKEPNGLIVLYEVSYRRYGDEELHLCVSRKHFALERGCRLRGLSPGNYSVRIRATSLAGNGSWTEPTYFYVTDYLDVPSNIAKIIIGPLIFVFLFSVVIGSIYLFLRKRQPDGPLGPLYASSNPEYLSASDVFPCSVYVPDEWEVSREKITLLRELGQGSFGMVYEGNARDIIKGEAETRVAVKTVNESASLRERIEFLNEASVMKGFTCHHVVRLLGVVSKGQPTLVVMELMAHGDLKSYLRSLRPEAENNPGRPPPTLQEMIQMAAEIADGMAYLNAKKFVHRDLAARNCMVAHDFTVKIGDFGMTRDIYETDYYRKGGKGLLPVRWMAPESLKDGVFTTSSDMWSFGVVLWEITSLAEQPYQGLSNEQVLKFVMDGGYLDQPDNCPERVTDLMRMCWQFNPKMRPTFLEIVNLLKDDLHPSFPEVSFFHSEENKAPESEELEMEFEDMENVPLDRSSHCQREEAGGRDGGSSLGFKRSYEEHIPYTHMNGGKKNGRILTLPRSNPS
Chain of Mitogen-activated protein kinase 9 (Homo sapiens) (P45984 whole entry, looked up): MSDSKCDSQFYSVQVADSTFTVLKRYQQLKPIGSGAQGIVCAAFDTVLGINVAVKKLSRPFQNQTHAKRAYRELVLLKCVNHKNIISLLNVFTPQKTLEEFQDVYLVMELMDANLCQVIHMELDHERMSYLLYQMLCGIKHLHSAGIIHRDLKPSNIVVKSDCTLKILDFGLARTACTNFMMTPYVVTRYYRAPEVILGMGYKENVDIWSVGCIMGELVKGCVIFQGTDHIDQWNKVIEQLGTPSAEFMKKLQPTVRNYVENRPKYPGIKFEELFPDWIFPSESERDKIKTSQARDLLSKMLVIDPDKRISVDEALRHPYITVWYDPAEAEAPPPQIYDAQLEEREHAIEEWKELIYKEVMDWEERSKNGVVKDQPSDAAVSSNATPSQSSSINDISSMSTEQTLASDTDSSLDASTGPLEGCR

As for `O=C1NC(=O)C(c2c[nH]c3ccccc23)=C1c1c[nH]c2ccccc12`, the residual activity turned out to be 62% in test [1]; 100% in test [2]; 81% in test [3]; 27% in [4]; 120% in [5]; 37% in [6]. Further, the residual activity in [7] amounted to 100%; in [8], 33%; in test [9] it was 43%; in test [10], 6%; in test [11], 35%; in test [12], 56%.
For the molecule `CC(C)c1nn(-c2c(Cl)cccc2Cl)c2nc(Cc3ccc(OCCO)cc3)[nH]c(=O)c12`, the residual activity amounted to 102% in [2]; 99% in [13]; 103% in test [14]; 84% in [15]; 104% in [3]; 91% in test [4]. The residual activity in test [7] was 98%; in test [16], 96%; in test [17] it was 85%; in [8] it was 100%; in test [9], 103%; in test [10] it was 106%. The residual activity in [11] stood at 94%; in test [18], 99%; in test [19], 86%; in [12] it was 81%.
On to `O=c1cc(N2CCOCC2)oc2c1ccc1ccccc12`, for which the residual activity in [1] was determined as 91%; in test [2], 103%; in test [13], 97%; in test [14], 83%; in [15], 88%; in [3] it was 96%. Also, the residual activity is 88% in test [4]; 98% in test [6]; 96% in test [7]; 94% in [16]; 100% in test [9]; 108% in test [10]. Besides, the residual activity in [20] is 103%; in test [11], 87%; in [18], 110%; in test [19], 97%.
Turning to `O=C1Nc2ccc(Cl)cc2/C1=C/c1cc(Cl)c(O)c(Cl)c1`, the residual activity in [1] came to 63%; in test [2] it was 95%; in [13] it was 57%; in test [14], 84%; in test [15], 81%; in test [3], 75%. Besides, the residual activity was 51% in [4]; 111% in test [5]; 74% in test [6]; 98% in test [17]; 69% in test [8]; 75% in test [9]. For the same molecule, the residual activity in test [10] came to 28%; in test [20], 95%; in test [11], 69%; in test [12], 64%.
As for `CCN(CC)CCNC(=O)c1c(C)[nH]c(/C=C2\C(=O)Nc3ccc(Cl)cc32)c1C`, the residual activity is 6% in [1]; 8% in test [2]; 0% in test [13]; 9% in test [14]; 0% in test [15]; 22% in [3]. Besides, the residual activity in test [4] came out at 7%; in test [5], 13%; in [6] it was 0%; in test [7], 21%; in test [16], 2%; in [17] it was 72%. Further, the residual activity came out at 20% in test [8]; 62% in [9]; 16% in [10]; 97% in test [20]; 82% in [11]; 80% in [12].
For the molecule `CC(C)(C)n1nc(Cc2cccc3ccccc23)c2c(N)ncnc21`, the residual activity in [1] was found to be 65%; in test [2], 95%; in test [13] it was 63%; in test [14], 90%; in test [15], 77%; in [3] it was 105%. The residual activity stood at 81% in [4]; 124% in test [5]; 78% in test [6]; 107% in test [7]; 106% in test [16]; 101% in test [17]. Besides, the residual activity in test [8] is 121%; in [9], 99%; in test [10], 100%; in [20], 108%; in test [11] it was 78%; in [18] it was 108%. The residual activity in [19] amounted to 78%; in [12], 28%.
Consider `CCN1/C(=C/C(C)=O)Sc2ccc(OC)cc21`, for which, in test [12], the residual activity turned out to be 65%.
As to `CCCCc1c(-c2ccc(O)cc2)[nH]c2nccnc12`, the residual activity in test [14] came to 52%; in [15], 53%; in [3], 71%; in test [4], 26%; in test [7], 93%; in test [16], 38%. For the same molecule, the residual activity in test [17] was found to be 62%; in [8] it was 63%; in test [9] it was 80%; in test [10], 26%; in test [18], 97%; in test [19], 98%. Further, in test [12], the residual activity turned out to be 56%.
For the molecule `COc1ccc(CNC(=O)Nc2ncc([N+](=O)[O-])s2)cc1`, the residual activity in test [15] worked out at 103%; in [3], 72%; in test [4] it was 78%; in [12], 65%.
As for `O=C(Nc1nc2ccccc2n1CCN1CCOCC1)c1cccc([N+](=O)[O-])c1`, the residual activity in [14] was 11%; in test [15], 16%; in test [3], 13%; in [4] it was 15%; in test [7], 74%; in test [16] it was 52%. For the same molecule, the residual activity in test [17] is 24%; in test [8] it was 40%; in test [9], 85%; in [10], 69%.
As to `O=C(c1ccccc1)c1ccc(N2CCOCC2)cc1O`, the residual activity in test [15] was 89%; in [3], 117%; in [4] it was 93%; in test [5] it was 131%; in test [6], 75%; in test [17] it was 92%. In addition, the residual activity in [8] stood at 99%; in test [9] it was 91%; in [10], 82%; in [20], 116%; in [12] it was 83%.
On to `COc1cc2c(cc1OC)-c1n[nH]c(Nc3cccc(F)c3)c1C2`, for which the residual activity stood at 73% in test [14]; 68% in test [15]; 76% in test [3]; 34% in test [4]; 99% in test [5]; 41% in [16]. Also, the residual activity came out at 108% in test [8]; 114% in test [10]; 101% in test [18]; 69% in test [19]; 53% in test [12].
As to `CCOc1nc(NC(=O)Cc2cc(OC)ccc2OC)cc(N)c1C#N`, the residual activity in [3] was 81%; in test [4], 81%; in test [20], -16%; in [11] it was -6%; in [18] it was -1%; in [19], -11%. In test [12], the residual activity was -2%.
For the molecule `COc1ccc(COc2ccc(Cc3cnc(N)nc3N)cc2OC)cc1`, the residual activity in [14] came to 76%; in test [15], 67%; in test [5], 137%; in test [6], 82%; in test [7], 100%; in [16], 99%.
Take `NC(=O)c1cccc(-c2cc(Nc3ccc(OC(F)(F)F)cc3)ncn2)c1`: the residual activity turned out to be 95% in test [14], 93% in test [15], 139% in test [5] and 98% in [6].
For `CC(C)N(CCC(=O)c1ccc2ccccc2c1)Cc1ccccc1`, the residual activity was determined as 83% in test [14]; 77% in [15]; 131% in test [5]; 82% in test [6]; 78% in test [9]; 45% in [10]. The residual activity turned out to be 57% in [11], 86% in test [19] and 80% in test [12].
